A number with no mark means an inactive call. Activity calls are given as the source filed them. Rule as the data show it, unless noted: active = inhibition above about 30%; inactive = the rest.
What was measured:
[1] = molecular target: Nuclear receptor coactivator 3 (Homo sapiens) (UniProt Q9Y6Q9); test: SRC3 coactivator transcriptional activity inhibitors, confirmation, cell-based, luminescence, quadruplicate (AID 588792;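 active = mean inhibition over 43.08%, the solvent-only control mean plus 3 SD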;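 also: 0% = DMSO treated cells and 100% = gossypol at 36 µM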); settings: HEK293 GAL4-SRC3 luciferase reporter, at 3.6 µM, active compounds read high
Chain of Nuclear receptor coactivator 3 (Homo sapiens) (Q9Y6Q9 whole entry, looked up, the tested form may be a part): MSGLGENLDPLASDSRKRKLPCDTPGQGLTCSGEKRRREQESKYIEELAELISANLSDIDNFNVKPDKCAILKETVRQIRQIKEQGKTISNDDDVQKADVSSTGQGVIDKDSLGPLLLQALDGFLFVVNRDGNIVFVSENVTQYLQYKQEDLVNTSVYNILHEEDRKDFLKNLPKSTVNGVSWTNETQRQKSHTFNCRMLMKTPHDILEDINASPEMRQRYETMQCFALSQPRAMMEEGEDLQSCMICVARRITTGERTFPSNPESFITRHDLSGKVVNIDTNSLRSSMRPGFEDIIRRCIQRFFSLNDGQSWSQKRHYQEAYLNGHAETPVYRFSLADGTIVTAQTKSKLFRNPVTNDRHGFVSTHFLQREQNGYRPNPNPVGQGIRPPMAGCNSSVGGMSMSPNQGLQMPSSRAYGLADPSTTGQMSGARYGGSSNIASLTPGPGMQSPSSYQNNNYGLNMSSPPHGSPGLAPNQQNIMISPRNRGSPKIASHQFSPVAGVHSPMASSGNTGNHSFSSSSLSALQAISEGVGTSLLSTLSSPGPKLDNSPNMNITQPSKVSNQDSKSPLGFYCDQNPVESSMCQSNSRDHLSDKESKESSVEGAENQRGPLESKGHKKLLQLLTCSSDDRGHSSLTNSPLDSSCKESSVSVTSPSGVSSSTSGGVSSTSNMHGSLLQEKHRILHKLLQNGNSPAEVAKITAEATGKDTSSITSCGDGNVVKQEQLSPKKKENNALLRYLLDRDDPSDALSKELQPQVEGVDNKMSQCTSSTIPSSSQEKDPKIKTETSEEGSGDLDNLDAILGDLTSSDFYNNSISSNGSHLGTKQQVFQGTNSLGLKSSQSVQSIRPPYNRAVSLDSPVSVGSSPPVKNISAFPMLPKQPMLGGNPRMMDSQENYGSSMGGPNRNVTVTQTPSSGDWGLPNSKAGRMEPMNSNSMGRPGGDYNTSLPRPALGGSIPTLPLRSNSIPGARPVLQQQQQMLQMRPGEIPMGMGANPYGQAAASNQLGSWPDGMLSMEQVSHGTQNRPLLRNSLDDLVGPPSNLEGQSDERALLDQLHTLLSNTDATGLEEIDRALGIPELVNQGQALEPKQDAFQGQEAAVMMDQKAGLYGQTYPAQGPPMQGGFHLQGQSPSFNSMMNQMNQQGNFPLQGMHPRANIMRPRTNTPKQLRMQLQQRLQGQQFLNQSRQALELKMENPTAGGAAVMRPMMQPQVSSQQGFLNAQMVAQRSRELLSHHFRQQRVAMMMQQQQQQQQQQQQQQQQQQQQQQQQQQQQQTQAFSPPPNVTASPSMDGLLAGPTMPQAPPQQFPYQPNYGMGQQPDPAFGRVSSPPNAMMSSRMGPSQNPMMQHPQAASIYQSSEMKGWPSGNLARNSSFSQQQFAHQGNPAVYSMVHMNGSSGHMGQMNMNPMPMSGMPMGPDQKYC

[2] = tested on: transactivating tegument protein VP16 (Human herpesvirus 1), Gal4-VP16 luciferase reporter; test: VP16 transactivation inhibitors, counter-screen for SRC3 inhibitor project, cell-based, luminescence, high throughput (AID 588794); settings: mammalian cells, VP16-driven luciferase reporter luminescence; at 3.6 µM; active compounds read high
[3] = tested on: transactivating tegument protein VP16 (Human herpesvirus 1); test: VP16 transactivation reporter inhibitors, counter-screen for SRC2 inhibitor project, cell-based, luminescence, single concentration (AID 652007; in the data active = inhibition above about 36%); settings: cell-based VP16 transactivation luciferase reporter, at 8.9 µM, active compounds read high
[4] = molecular target: Nuclear receptor coactivator 2 (Homo sapiens) (UniProt Q15596); test: SRC2 coactivator transcriptional activity inhibitors, confirmation, cell-based, luminescence, HEK293, triplicate (AID 652008;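 active = mean inhibition above 46.5%, the solvent-only control mean plus 3 SD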;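 also: 0% = DMSO-treated cells and 100% = Gossypol at 36 µM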); settings: HEK293 GAL4-SRC2 luciferase reporter, at 8.9 µM, active compounds read high
Chain of Nuclear receptor coactivator 2 (Homo sapiens) (Q15596 whole entry, looked up, the tested form may be a part): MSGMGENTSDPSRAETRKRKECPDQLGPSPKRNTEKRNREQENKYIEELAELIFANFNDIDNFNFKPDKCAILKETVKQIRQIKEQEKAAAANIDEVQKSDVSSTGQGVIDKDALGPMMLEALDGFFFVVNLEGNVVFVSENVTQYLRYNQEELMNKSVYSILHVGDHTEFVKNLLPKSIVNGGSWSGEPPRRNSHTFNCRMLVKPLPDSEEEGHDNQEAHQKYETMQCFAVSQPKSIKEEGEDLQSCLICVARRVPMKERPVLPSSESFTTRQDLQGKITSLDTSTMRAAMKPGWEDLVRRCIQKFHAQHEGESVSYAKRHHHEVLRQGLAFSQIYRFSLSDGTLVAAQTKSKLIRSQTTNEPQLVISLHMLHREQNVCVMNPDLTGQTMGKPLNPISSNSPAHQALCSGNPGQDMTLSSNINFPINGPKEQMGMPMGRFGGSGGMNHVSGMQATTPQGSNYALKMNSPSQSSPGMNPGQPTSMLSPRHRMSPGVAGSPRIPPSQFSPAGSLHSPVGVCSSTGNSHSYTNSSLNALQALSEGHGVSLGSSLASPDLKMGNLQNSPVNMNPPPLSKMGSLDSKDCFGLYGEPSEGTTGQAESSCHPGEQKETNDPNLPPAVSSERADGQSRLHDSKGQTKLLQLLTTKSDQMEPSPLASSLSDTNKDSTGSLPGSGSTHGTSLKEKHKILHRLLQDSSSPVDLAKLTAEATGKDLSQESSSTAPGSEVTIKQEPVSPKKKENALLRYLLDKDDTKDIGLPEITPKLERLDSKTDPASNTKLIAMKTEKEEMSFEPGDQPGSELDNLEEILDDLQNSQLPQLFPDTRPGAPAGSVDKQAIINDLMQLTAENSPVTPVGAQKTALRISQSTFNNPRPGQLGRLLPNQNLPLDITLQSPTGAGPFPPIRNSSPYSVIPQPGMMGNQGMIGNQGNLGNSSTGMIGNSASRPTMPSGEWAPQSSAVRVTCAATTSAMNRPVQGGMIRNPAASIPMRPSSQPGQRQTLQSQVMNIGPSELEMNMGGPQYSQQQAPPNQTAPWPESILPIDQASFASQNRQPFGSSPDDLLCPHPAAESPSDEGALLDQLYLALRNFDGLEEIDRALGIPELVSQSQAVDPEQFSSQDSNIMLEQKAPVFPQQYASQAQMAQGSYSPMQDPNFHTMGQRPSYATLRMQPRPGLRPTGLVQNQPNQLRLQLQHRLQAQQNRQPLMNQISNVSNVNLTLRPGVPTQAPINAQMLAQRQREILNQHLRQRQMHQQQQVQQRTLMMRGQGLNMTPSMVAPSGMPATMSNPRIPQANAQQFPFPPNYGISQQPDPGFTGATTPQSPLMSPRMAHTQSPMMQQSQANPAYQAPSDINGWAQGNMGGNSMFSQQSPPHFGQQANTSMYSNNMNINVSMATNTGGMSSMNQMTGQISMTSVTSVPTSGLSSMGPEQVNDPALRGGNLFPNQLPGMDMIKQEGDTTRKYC

[5] = molecular target: Nuclear receptor subfamily 5 group A member 2 (Homo sapiens) (UniProt O00482); test: LRH-1 (NR5A2) inverse agonists, retest, confirmation, cell-based, luminescence (AID 651613; in the data active = inhibition above about 42%;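 also: HEK293T cells co-transfected with LRH-1 and StAR promoter luciferase reporter; 0% = vehicle wells and 100% = parental cells lacking receptor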); settings: cell-based LRH-1 luciferase reporter, inverse agonism; at 3.6 µM; active compounds read high
Chain of Nuclear receptor subfamily 5 group A member 2 (Homo sapiens) (O00482 whole entry, looked up): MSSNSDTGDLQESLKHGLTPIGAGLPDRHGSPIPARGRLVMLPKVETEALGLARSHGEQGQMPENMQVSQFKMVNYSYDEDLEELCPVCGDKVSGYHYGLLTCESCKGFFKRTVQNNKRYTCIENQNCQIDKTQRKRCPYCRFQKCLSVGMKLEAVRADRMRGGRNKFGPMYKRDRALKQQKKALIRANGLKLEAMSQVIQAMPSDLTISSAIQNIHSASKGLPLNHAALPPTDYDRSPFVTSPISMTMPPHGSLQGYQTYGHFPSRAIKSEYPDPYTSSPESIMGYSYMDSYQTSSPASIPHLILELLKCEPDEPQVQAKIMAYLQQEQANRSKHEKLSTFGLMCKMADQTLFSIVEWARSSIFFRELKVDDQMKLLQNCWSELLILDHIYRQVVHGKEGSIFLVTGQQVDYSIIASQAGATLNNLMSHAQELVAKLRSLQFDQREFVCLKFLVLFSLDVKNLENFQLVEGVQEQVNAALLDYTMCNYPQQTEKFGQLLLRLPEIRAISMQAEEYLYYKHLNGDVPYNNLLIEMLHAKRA

[6] = molecular target: Steroidogenic factor 1 (Homo sapiens) (UniProt Q13285); test: SF1 (NR5A1) inverse agonists, counter-screen for LRH-1 inverse agonist project, cell-based, luminescence, high throughput (AID 651614; in the data active = inhibition above about 44%;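 also: cells cotransfected with StAR promoter reporter and SF1 expression vector; 0% = vehicle on cells with receptor and 100% = vehicle on cells lacking receptor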); settings: cell-based SF1 luciferase reporter, at 3.6 µM, active compounds read high
Chain of Steroidogenic factor 1 (Homo sapiens) (Q13285 whole entry, looked up): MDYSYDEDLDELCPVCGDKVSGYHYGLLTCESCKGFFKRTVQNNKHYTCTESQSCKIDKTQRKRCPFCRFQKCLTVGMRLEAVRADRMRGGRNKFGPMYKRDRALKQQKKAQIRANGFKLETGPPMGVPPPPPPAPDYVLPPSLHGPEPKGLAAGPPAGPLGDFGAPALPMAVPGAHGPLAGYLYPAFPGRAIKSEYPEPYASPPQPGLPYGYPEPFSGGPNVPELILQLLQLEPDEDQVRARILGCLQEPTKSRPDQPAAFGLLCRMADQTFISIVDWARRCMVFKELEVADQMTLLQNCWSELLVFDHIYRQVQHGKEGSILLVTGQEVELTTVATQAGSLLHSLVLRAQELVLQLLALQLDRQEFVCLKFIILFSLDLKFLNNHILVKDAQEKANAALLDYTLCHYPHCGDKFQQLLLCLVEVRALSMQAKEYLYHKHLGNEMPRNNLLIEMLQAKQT

`O=C1Cc2c([nH]c3ccc([N+](=O)[O-])cc23)-c2ccccc2N1` was tested, and the inhibition [1] was 91.9% (active), the inhibition [2] was 88.9% (active) and the inhibition [3] was 23.5%. For the same compound, the inhibition [4] was 51% (active).

With `Cc1cc(Sc2nnc(N)s2)c2ccccc2n1` the inhibition [1] was -6.91%, the inhibition [2] was 22.2% and the inhibition [3] was 11.7%. The inhibition [4] was 32%.

Work on `COc1ccc(C(=O)Nc2ccc(C)cn2)c(OC)c1` yielded an inhibition [1] of -0.48%, an inhibition [2] of -4.91% and an inhibition [3] of 23.7%. For the same compound, the inhibition [4] was 49.8% (active).

Work on `CCN(CC)c1ccc(-n2c(C)c(C(C)=O)c(C(C)=O)c2C)cc1` yielded an inhibition [1] of 4.48%, an inhibition [2] of 25.7% and an inhibition [3] of -2.52%. For the same compound, the inhibition [4] was 11.8%.

For `O=C(C1=C(c2ccccc2)C(=O)c2ccccc2C1=O)c1ccccc1`, the inhibition [1] was 93.3% (active), the inhibition [2] was 90.4% (active) and the inhibition [3] was 63.8% (active). For the same compound, the inhibition [4] was 66.4% (active).

With `CCCCCCC[N+](CC)(CC)CCCCc1ccc(Cl)cc1` the inhibition [1] was 22.1%, the inhibition [2] was 28.2% and the inhibition [5] was 79% (active). The inhibition [6] was 66.2% (active).

`CCCCn1c(CCl)nc2cc(S(=O)(=O)N3CCOCC3)ccc21` was tested, and the inhibition [1] was 71.6% (active), the inhibition [2] was 34.6% (active) and the inhibition [3] was 22%. For the same compound, the inhibition [4] was 64.1% (active).

With `Cc1nc([N+](=O)[O-])c(Sc2nc3ccccc3[nH]2)n1Cc1ccccc1` the inhibition [1] was 16.1%, the inhibition [2] was 6.02% and the inhibition [3] was -3.82%. The inhibition [4] was 32.5%.

`COc1ccc(OCC(=O)N/N=C/c2ccc(O[C@@H]3O[C@H](CO)[C@@H](O)[C@H](O)[C@H]3O)cc2)cc1` was tested, and the inhibition [1] was 20.5%, the inhibition [2] was 60.1% (active) and the inhibition [5] was 64.5% (active). The inhibition [6] was 72.1% (active).

With `CCN(CC)S(=O)(=O)c1cccc(C(=O)N/N=C(\C)c2ccc(O)cc2O)c1` the inhibition [1] was 66.7% (active), the inhibition [2] was 43.7% (active) and the inhibition [3] was 2.49%. It also gave an inhibition [4] of 31.6%.

Work on `CCOc1ccc(C(=O)O/N=C(\N)c2ccccn2)cc1` yielded an inhibition [1] of -0.86%, an inhibition [2] of -11.6% and an inhibition [3] of 15.8%. It also gave an inhibition [4] of 21.9%.

With `COc1ccc(COC(=O)C2=C(C)NC(=O)NC2c2ccc(F)cc2)cc1` (configuration not stated) the inhibition [1] was 34.1%, the inhibition [2] was 28.1% and the inhibition [3] was 10.2%. It also gave an inhibition [4] of 31.4%.

In the case of `Cc1ccccc1Nc1nc(N)nc(CCl)n1`, the inhibition [1] is reported as 22.9%, the inhibition [2] is reported as 0.42% and the inhibition [3] is reported as -11.3%. For the same compound, the inhibition [4] was 52.5% (active).

With `O=C(OCc1ccccc1)c1ccc(NCc2cc(O)ccc2O)cc1` the inhibition [1] was 70.6% (active), the inhibition [2] was 25.9% and the inhibition [3] was 94.5% (active). The inhibition [4] was 90% (active).

`O=C(/C=C/c1ccccc1)CC(O)(c1ccccc1)C(F)(F)C(F)F` (configuration not stated) showed an inhibition [1] of 11%, an inhibition [2] of 4.32% and an inhibition [3] of 7.22%. The inhibition [4] was 19.9%.

For `COCC1CCN(C(=O)c2cc(COc3cccc4cnccc34)on2)CC1`, the inhibition [1] was 11.1%, the inhibition [2] was 37.7% (active) and the inhibition [3] was 3.58%. It also gave an inhibition [4] of 43.1%.

With `Nc1ccc(-c2nc3ccc(C(=O)O)cc3s2)cc1` the inhibition [1] was -24%, the inhibition [2] was -26.4% and the inhibition [3] was 40.2% (active). For the same compound, the inhibition [4] was 60.6% (active).

`O=C(NCCCn1ccnc1)c1ccc(N2CCCCCC2)c([N+](=O)[O-])c1` was tested, and the inhibition [1] was 50.3% (active), the inhibition [2] was -23.6% and the inhibition [3] was 26.9%. For the same compound, the inhibition [4] was 54.3% (active).

With `COc1ccc(Cc2nnc(N/N=C/c3ccc(O)cc3)[nH]c2=O)cc1OC` the inhibition [1] was 84.4% (active), the inhibition [2] was 81% (active) and the inhibition [3] was 33.1%. The inhibition [4] was 50.5% (active).

Work on `CCc1ccc(-c2nc(CS(=O)CC(=O)NCc3ccco3)c(C)o2)cc1` (configuration not stated) yielded an inhibition [1] of 10.8%, an inhibition [2] of -12.6% and an inhibition [3] of 3.28%. The inhibition [4] was 56.7% (active).

For `O=C(Nc1ccc(OCC(=O)N2CCOCC2)cc1)c1cncc(Br)c1`, the inhibition [1] was 29.6%, the inhibition [2] was 23% and the inhibition [3] was 3.8%. It also gave an inhibition [4] of 26.1%.

In the case of `CC(=O)OCCN1c2ccccc2Sc2cnccc21`, the inhibition [1] is reported as 43.4% (active), the inhibition [2] is reported as 26.4% and the inhibition [3] is reported as -4.99%. It also gave an inhibition [4] of 23.7%.

`CC(C)(C)C(=O)Nc1ccc(C(=O)N/N=C/c2ccccc2OC(=O)c2ccc(Cl)cc2)cc1` was tested, and the inhibition [1] was 27.4%, the inhibition [2] was 7.22% and the inhibition [3] was 6.84%. The inhibition [4] was 35.1%.

`COC(=O)c1c(C)n(-c2ccc(OC)cc2)c2ccc(O)cc12` was tested, and the inhibition [1] was 41.4%, the inhibition [2] was 24.1% and the inhibition [3] was -4.83%. The inhibition [4] was 28.1%.

`CC(C)C(=O)NC(c1ccco1)c1ccc2cccnc2c1O` (configuration not stated) showed an inhibition [1] of 32.7%, an inhibition [2] of 20.6% and an inhibition [3] of -13.3%. For the same compound, the inhibition [4] was 8.96%.

With `Cc1cccc(Nc2nc(N)nc(CCl)n2)c1C` the inhibition [1] was 62.8% (active), the inhibition [2] was 31.1% (active) and the inhibition [3] was 14.2%. The inhibition [4] was 55.7% (active).

In the case of `Cc1ccc(-n2nc3c(=O)n(C(C)C(=O)NCCC4=CCCCC4)nc(C)c3c2C)cc1` (configuration not stated), the inhibition [1] is reported as 22.9%, the inhibition [2] is reported as 47.1% (active) and the inhibition [3] is reported as 3.1%. It also gave an inhibition [4] of 29.1%.

In the case of `COc1ccc(COC(=O)C2=C(C)NC(=O)NC2c2ccc(OC)cc2)cc1` (configuration not stated), the inhibition [1] is reported as 11.2%, the inhibition [2] is reported as 20.8% and the inhibition [3] is reported as 12%. It also gave an inhibition [4] of 33%.
